Experimental data published in publication PMC4336329 (PLoS ONE, 2015).
The whole screen tested about 310,000 compounds, of which about 14,000 (4.5%) showed an effect of 50% or more. The effect is printed as a negative number. The sample as a whole holds a higher share of strong results than the screen did.

molecular target: human ether-à-go-go-related gene (hERG) potassium channel (human, UniProt Q12809); assay: primary screen, population patch clamp on CHO cells stably expressing hERG; higher = less effect of the substance
Sequence (Q12809 whole entry, looked up): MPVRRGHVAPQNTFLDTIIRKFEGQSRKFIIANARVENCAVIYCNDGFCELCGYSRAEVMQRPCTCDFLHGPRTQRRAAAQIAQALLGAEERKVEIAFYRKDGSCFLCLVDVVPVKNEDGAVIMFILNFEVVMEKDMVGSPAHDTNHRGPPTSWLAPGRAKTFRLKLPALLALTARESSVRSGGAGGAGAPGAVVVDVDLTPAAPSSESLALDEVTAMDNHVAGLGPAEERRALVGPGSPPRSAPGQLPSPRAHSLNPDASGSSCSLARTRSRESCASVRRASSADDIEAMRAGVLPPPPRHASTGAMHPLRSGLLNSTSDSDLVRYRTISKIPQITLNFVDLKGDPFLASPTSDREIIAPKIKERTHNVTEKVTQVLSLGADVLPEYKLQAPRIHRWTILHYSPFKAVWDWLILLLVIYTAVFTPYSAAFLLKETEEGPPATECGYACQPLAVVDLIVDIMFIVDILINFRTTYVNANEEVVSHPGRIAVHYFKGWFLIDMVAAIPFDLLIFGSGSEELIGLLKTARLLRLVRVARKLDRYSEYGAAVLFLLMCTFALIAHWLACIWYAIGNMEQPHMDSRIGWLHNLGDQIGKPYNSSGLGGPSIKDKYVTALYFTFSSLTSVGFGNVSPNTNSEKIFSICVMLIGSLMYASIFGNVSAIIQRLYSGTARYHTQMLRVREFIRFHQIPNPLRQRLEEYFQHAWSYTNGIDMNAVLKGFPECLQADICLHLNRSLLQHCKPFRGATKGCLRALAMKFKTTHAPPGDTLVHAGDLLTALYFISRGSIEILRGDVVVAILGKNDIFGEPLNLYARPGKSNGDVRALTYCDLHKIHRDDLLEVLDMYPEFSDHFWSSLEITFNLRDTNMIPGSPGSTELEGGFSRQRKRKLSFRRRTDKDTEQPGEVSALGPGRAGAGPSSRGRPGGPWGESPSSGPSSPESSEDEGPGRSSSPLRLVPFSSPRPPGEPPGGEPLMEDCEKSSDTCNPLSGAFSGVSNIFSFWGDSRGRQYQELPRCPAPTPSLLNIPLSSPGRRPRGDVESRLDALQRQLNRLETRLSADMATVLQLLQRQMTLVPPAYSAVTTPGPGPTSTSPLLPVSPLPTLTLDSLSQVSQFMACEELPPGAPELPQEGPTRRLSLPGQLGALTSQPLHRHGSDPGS
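Also: peak tail current of the secondary pulse compared with the same well before compound.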

**Q.** For `Cn1nc(-c2ccc(N3CCOCC3)c(NS(=O)(=O)c3ccccc3)c2)c2ccccc2c1=O`, which “hERG current change (%, negative = inhibition) at 10uM” value is on record?
**A.** The value was -15.6%.

**Q.** `O=C(/C=C/c1ccc(F)cc1)Nc1cc(S(=O)(=O)N2CCOCC2)ccc1N1CCCC1` was tested. Which “hERG current change (%, negative = inhibition) at 10uM” value did it give?
**A.** Its value is -70.9%.

**Q.** With `CC(=O)N1CCc2cc(S(=O)(=O)NC(CC(C)C)C(=O)N3CCCC3)ccc21` (stereo not shown) as the compound, how does the “hERG current change (%, negative = inhibition) at 10uM” value read?
**A.** The value was -20.2%.

**Q.** `N=c1c(C(=O)NCCc2ccccc2)cc2c(=O)n3ccccc3nc2n1CCCN1CCOCC1` was tested. Which “hERG current change (%, negative = inhibition) at 10uM” value did it give?
**A.** Its value is -76.2%.

**Q.** With `CC(=O)N1CCN(CC(=O)Nc2ccccc2C(=O)NCc2ccc(C)cc2)CC1` as the compound, how does the “hERG current change (%, negative = inhibition) at 10uM” value read?
**A.** The value was -25.4%.

**Q.** `CN(C)CCCN1C(=O)c2cccc3c(Br)ccc(c23)C1=O` was tested. Which “hERG current change (%, negative = inhibition) at 10uM” value did it give?
**A.** The value was -66.4%.

**Q.** Which “hERG current change (%, negative = inhibition) at 10uM” value does the source give for `CCCn1c(N)c(N(CCOC)C(=O)c2ccc(N(C)S(=O)(=O)c3ccc(C)cc3)cc2)c(=O)[nH]c1=O` here?
**A.** The value was 7.32%.

**Q.** How did the “hERG current change (%, negative = inhibition) at 10uM” value turn out when `O=C(c1noc2c1CCCC2)N1CCC(CO)(Cc2ccccc2Cl)CC1` was run?
**A.** Its value is -22.9%.

**Q.** For `COc1ccc(NC2SC(=O)N(C)C2=O)cc1` (stereo not shown), which “hERG current change (%, negative = inhibition) at 10uM” value is on record?
**A.** The value was 1.36%.

**Q.** How did the “hERG current change (%, negative = inhibition) at 10uM” value turn out when `O=C(Nc1ccccc1)N(CCCN1CCOCC1)Cc1cc2cc3c(cc2[nH]c1=O)OCCO3` was run?
**A.** The value was -2.99%.

**Q.** How did the “hERG current change (%, negative = inhibition) at 10uM” value turn out when `CC(NCC(O)COCCC12CC3CC(CC(C3)C1)C2)c1ccccc1.Cl` (stereo not shown) was run?
**A.** The value was -53.8%.

**Q.** How did the “hERG current change (%, negative = inhibition) at 10uM” value turn out when `Cc1ccc(S(=O)(=O)NCC(=O)N2CCN(c3ccc(F)cc3)CC2)cc1` was run?
**A.** The value was -10.2%.

**Q.** With `CCc1ccccc1NC(=O)CNC(=O)c1cc(C2CC2)nn1-c1ccccc1` as the compound, how does the “hERG current change (%, negative = inhibition) at 10uM” value read?
**A.** Its value is -28.8%.

**Q.** With `NC(=O)Cn1cc(C(=O)COc2ccccc2)c2ccccc21` as the compound, how does the “hERG current change (%, negative = inhibition) at 10uM” value read?
**A.** Its value is -3.45%.

**Q.** With `CN(Cc1ccccc1)CC1CCCN(CCc2ccccc2F)C1` (stereo not shown) as the compound, how does the “hERG current change (%, negative = inhibition) at 10uM” value read?
**A.** Its value is -49.9%.

**Q.** How did the “hERG current change (%, negative = inhibition) at 10uM” value turn out when `Cl.NS(=O)(=O)c1ccc(CCNCc2cc(Cl)ccc2OCc2ccccc2)cc1` was run?
**A.** Its value is -74.5%.

**Q.** Which “hERG current change (%, negative = inhibition) at 10uM” value does the source give for `NNC(=O)c1ccc(COCC(F)(F)C(F)F)cc1` here?
**A.** The value was 14.5%.

**Q.** Which “hERG current change (%, negative = inhibition) at 10uM” value does the source give for `OCCC1CN(Cc2ccc(Oc3ncccn3)cc2)CCN1Cc1ccc(F)c(F)c1` (stereo not shown) here?
**A.** Its value is -23.6%.

**Q.** `Cc1cc(C)cc(C(=O)Nc2ccncc2)c1` was tested. Which “hERG current change (%, negative = inhibition) at 10uM” value did it give?
**A.** Its value is 7.83%.

**Q.** For `O=C(NCCCN1CCCC1=O)c1csc2ccccc12`, which “hERG current change (%, negative = inhibition) at 10uM” value is on record?
**A.** The value was -28.2%.

**Q.** Which “hERG current change (%, negative = inhibition) at 10uM” value does the source give for `COC(=O)c1ccnc(/C=N/O)c1` here?
**A.** Its value is 10.7%.

**Q.** How did the “hERG current change (%, negative = inhibition) at 10uM” value turn out when `Cc1cc(Br)c(NC(=O)COC(=O)CSc2nnc(-c3ccc(Cl)cc3)o2)c(Br)c1` was run?
**A.** Its value is 1.39%.

**Q.** Which “hERG current change (%, negative = inhibition) at 10uM” value does the source give for `CC1CN=C(NCc2ccc(F)cc2)S1` (stereo not shown) here?
**A.** Its value is -8.5%.

**Q.** `CCN(CC)CC(=O)Nc1cc(N(C)C)nc2ccccc12.O=C(O)C(=O)O` was tested. Which “hERG current change (%, negative = inhibition) at 10uM” value did it give?
**A.** Its value is -35.3%.

**Q.** Which “hERG current change (%, negative = inhibition) at 10uM” value does the source give for `Cc1nn(C)c(C)c1S(=O)(=O)N(CC(=O)NCCCN1CC(C)CC(C)C1)c1ccc(C(C)C)cc1` (stereo not shown) here?
**A.** Its value is -66.4%.

**Q.** Which “hERG current change (%, negative = inhibition) at 10uM” value does the source give for `Cc1cccc2sc(N(CCCN(C)C)C(=O)CN3C(=O)c4ccccc4C3=O)nc12.Cl` here?
**A.** Its value is -11.2%.

**Q.** How did the “hERG current change (%, negative = inhibition) at 10uM” value turn out when `CC(NC(=O)c1ccc(CS(C)(=O)=O)cc1)c1ccc(-n2ccnc2)cc1` (stereo not shown) was run?
**A.** The value was -1.32%.

**Q.** `O=C(CCc1c[nH]c2ccccc12)NCc1ccco1` was tested. Which “hERG current change (%, negative = inhibition) at 10uM” value did it give?
**A.** Its value is 32.4%.

**Q.** With `O=c1oc2ccccc2n1CCn1c2ccccc2c2nc3ccccc3nc21` as the compound, how does the “hERG current change (%, negative = inhibition) at 10uM” value read?
**A.** The value was 10.7%.

**Q.** With `Cc1ccccc1NCc1ccccc1O.Cl` as the compound, how does the “hERG current change (%, negative = inhibition) at 10uM” value read?
**A.** The value was -0.966%.

**Q.** For `O=C(NCCC(=O)N1CCN(c2ccccc2O)CC1)c1ccc(Br)cc1`, which “hERG current change (%, negative = inhibition) at 10uM” value is on record?
**A.** The value was -13.3%.

**Q.** Which “hERG current change (%, negative = inhibition) at 10uM” value does the source give for `CN1CCN(c2nc3c(c(=O)n(C)c(=O)n3C)n2Cc2cccc(Br)c2)CC1` here?
**A.** Its value is -55.1%.

**Q.** For `CC(C)N1CCN(Cc2ccc(Sc3nncn3C)o2)CC1CCO` (stereo not shown), which “hERG current change (%, negative = inhibition) at 10uM” value is on record?
**A.** Its value is 22.9%.

**Q.** `CCN1CCN(C(c2cccs2)C(C)NC(=O)C(C)C)CC1` (stereo not shown) was tested. Which “hERG current change (%, negative = inhibition) at 10uM” value did it give?
**A.** Its value is 9.03%.

**Q.** With `OC1(c2cccc(C(F)(F)F)c2)CCN(Cc2nc(-c3cnccn3)no2)CC1` as the compound, how does the “hERG current change (%, negative = inhibition) at 10uM” value read?
**A.** The value was -0.399%.

**Q.** For `Cc1ccc([N+](=O)[O-])cc1Nc1nc(N2CCOCC2)nc(N2CCOCC2)n1`, which “hERG current change (%, negative = inhibition) at 10uM” value is on record?
**A.** The value was -13.5%.

**Q.** For `CN1CCN(c2nc3c(c(=O)[nH]c(=O)n3C)n2Cc2ccccc2)CC1`, which “hERG current change (%, negative = inhibition) at 10uM” value is on record?
**A.** The value was -25.4%.

**Q.** How did the “hERG current change (%, negative = inhibition) at 10uM” value turn out when `CCn1nc(C(=O)OCC(=O)NC(C)C)c2ccccc2c1=O` was run?
**A.** The value was 8.88%.

**Q.** With `O=S(=O)(c1ccc(OCC(O)CN2CCN(c3ccccc3O)CC2)cc1)N1CCOCC1` (stereo not shown) as the compound, how does the “hERG current change (%, negative = inhibition) at 10uM” value read?
**A.** The value was -6.91%.

**Q.** Which “hERG current change (%, negative = inhibition) at 10uM” value does the source give for `Cc1cc(C)c2cc(CN(CCN3CCCC3)C(=O)Nc3ccc(F)cc3)c(=O)[nH]c2c1` here?
**A.** Its value is -74.4%.

**Q.** How did the “hERG current change (%, negative = inhibition) at 10uM” value turn out when `CCn1c(SCC(=O)Nc2cc(C)on2)nnc1-c1ccc(S(=O)(=O)N2CCN(C)CC2)cc1` was run?
**A.** Its value is -23.1%.

**Q.** Which “hERG current change (%, negative = inhibition) at 10uM” value does the source give for `Cn1cnc(S(=O)(=O)NC2CCN(Cc3c(F)cccc3Cl)CC2)c1` here?
**A.** The value was -18.6%.

**Q.** `COc1ccc(C2SCC(C(=O)NCc3ccc(F)cc3)N2C(C)=O)cc1` (stereo not shown) was tested. Which “hERG current change (%, negative = inhibition) at 10uM” value did it give?
**A.** Its value is -20.2%.
